Shown are actives, neighbours in structure and some others; about 2.4% of the full set was active somewhere.
eIF4H inh = inhibitors of RNA binding by human eIF4H | inhibition, % at 35 µM | AID 2012 | eIF4H fluorescence polarization binding assay | Q15056 | actives 0.94% (n = 290,000);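 note: calls also rest on retests at 20 µM and on dose response follow-up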
PABP polyA inh = blocks human PABP binding to poly(A) RNA | P11940 | AID 2014 | actives 1% (n = 290,000) | fluorescence polarization | calls only at 35 µM;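 note: calls also rest on retests at 20 µM and on dose response follow-up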
HMGR II inh = blocks class II HMG-CoA reductase of Enterococcus faecalis; AID 1066; inhibition, % at 10 µM; purified E. faecalis HMGR, NADPH absorbance 340 nm kinetic; actives 0.41% (n = 190,000);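 active = inhibition above a set limit, the median over all tested compounds plus 3 SD, cut at about 9.5% in these data; inconclusive = no clear call, values can overlap the other calls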;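 note: enzyme runs in reverse so mevalonate oxidation gives rising NADPH absorbance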
MLLE-PAM2 inh = inhibitors of microRNA-mediated deadenylation, human PABP1 MLLE binding. actives 0.36% (n = 360,000). inhibition, % at 20 µM. GST-MLLE / FITC-PAM2 fluorescence polarization. P11940; in the data active = inhibition above about 35%, passing the limit was not always enough
PHOSPHO1 block = PHOSPHO1 (human) inhibition; Q8TCT1; recombinant PHOSPHO1, absorbance phosphatase assay; inhibition, % at 13.3 µM; actives 1.1% (n = 290,000); in the data active = inhibition above about 60%
Target sequence (Q8TCT1 whole entry, looked up): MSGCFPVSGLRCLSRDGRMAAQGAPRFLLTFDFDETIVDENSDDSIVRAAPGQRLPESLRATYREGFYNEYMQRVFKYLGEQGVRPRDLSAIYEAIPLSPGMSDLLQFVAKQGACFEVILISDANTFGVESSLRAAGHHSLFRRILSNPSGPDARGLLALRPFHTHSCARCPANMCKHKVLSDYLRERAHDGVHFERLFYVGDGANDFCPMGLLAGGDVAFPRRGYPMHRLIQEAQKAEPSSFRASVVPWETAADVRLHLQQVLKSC
Of the large screens only hits and unclear results are named; the others gave an inactive call. Unless noted, the rule behind the calls is not given here.

CC1(C)Cc2c(cnn2-c2ccc(F)cc2)C(NC(=O)c2ccc(=O)oc2)C1 (stereo not given)	PHOSPHO1 block 61 (no result: HMGR II inh)
Cc1ccc(CN2CCN(Cc3cnc(N4CCOCC4)s3)CC2CCO)cc1 (stereo not given)	none
CCc1nnc(NC(=O)CSc2ccc(-c3cccs3)nn2)s1	eIF4H inh inconclusive, PABP polyA inh active
Cc1ccc(C)c(OCC(=O)Nc2cccc(S(=O)(=O)NC3=NCCCCC3)c2)c1	PHOSPHO1 block 67 (no result: HMGR II inh)
CN(C)CCN(C(=O)c1ccc(N2C(=O)CCC2=O)cc1)c1nc2cc3c(cc2s1)OCCO3	none (no result: MLLE-PAM2 inh)
COc1ccc(OC)c(NC(=O)CSc2ccccc2)c1	none
O=Cc1ccc(-c2cccc(C(=O)O)c2)o1	none
N#Cc1ccc(-c2csc(NC3=NCCCCC3)n2)cc1	none
O=C(Nc1ccc(OC(F)F)cc1)Nc1cccc(C(F)(F)F)c1	none
COc1ccc(CNC(=O)CN(Cc2ccc(C)cc2)C(=O)c2csnn2)cc1	MLLE-PAM2 inh 44 (no result: HMGR II inh)
Cc1nn(Cc2n[nH]c(=S)n2Cc2ccccc2)c(C)c1Cl	PHOSPHO1 block 99
CCOc1ccc2nc(NC(=S)NCc3ccccc3)sc2c1	PHOSPHO1 block 72
O=C(COc1ccc2ccccc2c1)Nc1ccc(Br)cc1C(=O)O	none (no result: HMGR II inh)
COc1ccc(-n2c(-c3ccc(Br)cc3)c[n+]3c2CCCCC3)cc1	PHOSPHO1 block 68
COc1ccccc1N(CC(=O)N1CCN(c2ccc(F)cc2)CC1)S(=O)(=O)c1ccc(C)cc1	none (no result: HMGR II inh)
COc1ccc(/C=N/NC(=O)Cn2c(Cc3ccc(OC)c(OC)c3)nc3ccccc32)cc1	eIF4H inh active, PABP polyA inh active
NS(=O)(=O)c1ccc(NC(=S)NC(=O)c2ccc(-c3ccccc3)cc2)cc1	MLLE-PAM2 inh 43
CN(C(=O)CN1C(=O)/C(=C/c2ccccc2Cl)SC1=S)C1CCS(=O)(=O)C1 (stereo not given)	MLLE-PAM2 inh 40.9 (no result: HMGR II inh)
COCc1nnc(NC(=O)CCCCCN2C(=O)c3ccccc3C2=O)s1	none
Cc1cc(C)n(CC2CC(=O)N(c3ccc(C)c(Cl)c3)C2=O)n1 (stereo not given)	eIF4H inh inconclusive, PABP polyA inh active
COc1cccc(C2=CC(c3ccc(C)cc3)n3ncnc3N2)c1 (stereo not given)	none (no result: MLLE-PAM2 inh)
CC(=O)Oc1ccccc1/C=C/c1ccc2ccccc2[n+]1C	PABP polyA inh active (no result: HMGR II inh)
CCN(CC)c1ccc(-c2nc3cnccn3c2NC2CCCC2)cc1	PHOSPHO1 block 62
CC(C)c1ccc(NC(=O)CCS(=O)(=O)c2cccc3nonc23)cc1	none (no result: HMGR II inh)
O=c1[nH]c2cc3c(cc2cc1CN(CCc1ccccc1)Cc1nnnn1C1CCCC1)OCCO3	eIF4H inh 96.9, PABP polyA inh active (no result: MLLE-PAM2 inh)
Cc1[nH]c2c(C)cccc2c1CC(=O)O	eIF4H inh 7.2
Clc1ccccc1-c1ncc2ccccn12	PHOSPHO1 block 61
Cc1ccc(C(=O)n2nc(C#N)c(C#N)c2N)cc1	none (no result: HMGR II inh)
COCCCNC(=O)c1ccc(N2CCCC2)c(NS(=O)(=O)c2ccc(C)cc2)c1	PHOSPHO1 block 63.7
CCCn1c(C)cc(-c2csc(N)n2)c1C	eIF4H inh 122
CC1(C(=O)NS(=O)(=O)c2ccccc2)CCN1C(=O)c1ccc(C2CCCCC2)cc1 (stereo not given)	none (no result: eIF4H inh, PABP polyA inh, HMGR II inh, PHOSPHO1 block)
CC1CC(C)CN(c2nc3c(c(=O)n(C)c(=O)n3C)n2CCSc2nc3ccccc3o2)C1 (stereo not given)	none (no result: eIF4H inh, PABP polyA inh, HMGR II inh, PHOSPHO1 block)
CC(C)NC(=O)C(=O)NCCc1ccc(Cl)cc1	none
O=C(O)CCN1CCN(S(=O)(=O)c2ccc3ccccc3c2)CC1	none (no result: HMGR II inh, PHOSPHO1 block)
O=C(N/N=C/c1cc2c(cc1[N+](=O)[O-])OCO2)c1cccnc1	eIF4H inh 84.9, PABP polyA inh active (no result: HMGR II inh)
NC(=S)N/N=C/c1ccc(-c2cc(Cl)ccc2Cl)o1	PHOSPHO1 block 93
Cc1cccc(/C(N)=N/OC(=O)c2ccc3c(c2)OCO3)c1	eIF4H inh 2.0, PABP polyA inh active
CCOC(=O)c1ccc(N[C@@H]2CCN3C(=O)c4ccccc4[C@@H]3C[C@H]2O)cc1	none (no result: eIF4H inh, PABP polyA inh, HMGR II inh, PHOSPHO1 block)
CCOc1cc(/C=N/NC(=O)COc2ccc(C)cc2)ccc1OC(=O)c1cccs1	PHOSPHO1 block 60
O=C(CSC1=NC2(CCCCC2)N=C1c1ccccc1)Nc1ccc2c(c1)OCCO2	eIF4H inh inconclusive, PABP polyA inh inconclusive, MLLE-PAM2 inh 46
COc1cccc(NC(=O)CN(C)C(=O)C2CCN(C(=O)c3ccccc3C)CC2)c1	none (no result: eIF4H inh, PABP polyA inh, HMGR II inh, PHOSPHO1 block)
Cc1[nH]n(-c2ccccc2)c(=S)c1C=Nc1cccc([N+](=O)[O-])c1	PHOSPHO1 block 107.1
Cc1nn(CC(=O)Nc2cccnc2)c(=O)c2ccccc12	PHOSPHO1 block 63
S=c1nc(-c2ccccc2)n(Cc2cccnc2)c2c1CCCC2	none (no result: HMGR II inh, MLLE-PAM2 inh)
Cc1ccc(OCc2n[nH]c(=S)n2Cc2ccccc2)cc1	none
C[C@H]1CN([C@@H](C)CO)C(=O)CCCn2nncc2CO[C@@H]1CN(C)C(=O)NC1CCCCC1	none (no result: eIF4H inh, PABP polyA inh, HMGR II inh, PHOSPHO1 block)
Cc1ccc(-n2nc3ccc(N)cc3n2)cc1Cl	none (no result: HMGR II inh)
CCN(CC)C(=S)NC(=O)c1cccnc1	HMGR II inh 18
CCOC(=O)C(=CNNc1cccc(Cl)c1)C(=O)OCC	PHOSPHO1 block 74 (no result: HMGR II inh)
COc1ccc(/C=N/n2cnnc2)cc1Cn1nc(C)c([N+](=O)[O-])c1C	HMGR II inh 10.7
CCOc1ccc2c(c1)[nH]c(=S)n2C	PHOSPHO1 block 79 (no result: HMGR II inh)
CCOC(=O)CC(=O)CSc1ccc2nnc(-c3cccc(F)c3)n2n1	none
CCCC(=O)Nc1sc(C)c(C)c1C#N	none
CC1(C)OC(=O)C(=C2CCCN2)C(=O)O1	eIF4H inh active, PABP polyA inh active
CCOc1ccc(NC(=O)CN2C(=O)COc3ccc(S(=O)(=O)N4CCCCC4)cc32)cc1	none (no result: eIF4H inh, PABP polyA inh, HMGR II inh)
N#Cc1c(Oc2ccc3ccccc3c2)sc(C(=O)c2ccccc2)c1N	none
Cn1c(N)c(C(=O)NCc2ccccc2)sc1=S	eIF4H inh inconclusive, PABP polyA inh inconclusive
CCCn1c(SCc2cc(=O)oc3ccc4ccccc4c23)n[nH]c1=O	PHOSPHO1 block 92
Cc1ccnc(NC(=O)CCc2c(C)nc3ncnn3c2C)c1	PHOSPHO1 block 64
CCOC(=O)N1CCN(c2nc3ccccc3nc2C(C#N)S(=O)(=O)c2ccc(C)cc2)CC1 (stereo not given)	eIF4H inh 122, PABP polyA inh active
CC(O)CCC(=O)NNC1=CC(=O)CC(C)(C)C1 (stereo not given)	PHOSPHO1 block 64.2 (no result: MLLE-PAM2 inh)

Compound activity as filed in PubChem.
